We go through 91 compounds from PubChem BioAssay AID463173 (ICCB-Longwood Screening Facility, Harvard Medical School, 2010).

The structures appear in SMILES notation. Out of some 52,000 compounds screened, about 4,300 (8.3%) were called active. Only a selection was taken, and actives are over-represented in it overall. Unmarked numbers belong to inactive results. Rule as the data show it: active = survival mostly below about 52% (no sharp cut-off); inactive = mostly above about 56%.

For this test, the system named is DeltatarO mutant. As to the kind of experiment: S. aureus survival, RN4220 and DeltatarO strains – OD600, teichoic acid synthesis inhibitors, primary screen (AID 463173). The conditions noted are these: S. aureus RN4220 wild type/DeltatarO growth, OD600, 18 h, active compounds read low, screened at 18.75 µg/mL (by protocol).
As for `Cc1ccc(CCNc2ncnc3onc(-c4ccc(F)cc4)c23)cc1`, the survival is 83%.

For the compound `CCOc1ccc(OCC)c(NC(=O)c2cnc3c(-c4ccccc4)c(C)nn3c2C)c1`, the survival is 91%.

With `CCOc1ccc(Br)cc1C1NC(=O)c2c(sc3c2CCN(C)C3)N1` (stereo unspecified), the survival was 60%.

As for `COc1ccc2oc(=O)c(C(=O)Nc3ccc(C(=O)O)cc3)cc2c1`, the survival was 136%.

Take `Cc1cc(C)cc(NC(=O)Cn2cc(C(=O)c3cccs3)c3ccccc32)c1`: the survival is 60%.

On to `CCOc1ccc(N2CC(c3nc4ccccc4n3CCOc3ccc(OC)cc3)CC2=O)cc1` (stereo unspecified), for which the survival is 47% (active).

As for `COc1ccc(-n2c(SCC(=O)c3ccccc3)nc3c([nH]c4ccccc43)c2=O)cc1`, the survival was 98%.

Turning to `CCCCOc1ccc(C(=O)NCCc2csc(-c3ccc(OC)cc3)n2)cc1`, the survival was 108%.

Regarding `CCn1cc(C(=O)N2CCN(c3ccc(C)cc3)C(C)C2)c(=O)c2cc(S(=O)(=O)N3CCCC3)ccc21` (stereo unspecified), the survival is 87%.

Take `COc1cc(OC)c(NS(=O)(=O)c2c(C(=O)N3CCC(C)CC3)c(C)n(C)c2C)cc1Cl`: the survival is 17% (active).

Regarding `Cc1cc(N2CCN(C)CC2)nc2ccc(NC(=O)Nc3ccccc3Br)cc12`, the survival was 84%.

Consider `CCOc1ccc(Nc2c(S(=O)(=O)c3ccc(C)cc3)cnc3ccc(OC)cc23)cc1`, for which the survival is 59%.

As for `Cc1cccc(NC(=O)C2CCCN2S(=O)(=O)c2ccc3nc(-c4ccccc4)[nH]c3c2)c1` (stereo unspecified), the survival is 37% (active).

Consider `CCCOc1cccc(C(=O)Nc2cccc(NC(=O)c3ccc(Cl)cc3Cl)c2)c1`, for which the survival was 88%.

Regarding `CCOC(=O)C1CCN(S(=O)(=O)c2cc3c4c(c2)C(C)C(=O)N4CCC3)CC1` (stereo unspecified), the survival was 98%.

`CCOC(=O)C1=C(C)N=C2SCCC(=O)N2C1c1ccc(OCc2ccccc2)c(OC)c1` (stereo unspecified): the survival was 133%.

In the case of `COC(=O)c1ccc(C(=O)OC)c(NC(=O)c2cnn3c(C(F)F)cc(-c4ccc(C)cc4)nc23)c1`, the survival was 60%.

As to `CCCNC(=O)c1ccc(Cn2c(=O)c3cccn3c3cccnc32)cc1`, the survival is 52%.

As to `CCn1cc(C(=O)NCc2ccccc2Cl)c(=O)c2cc(S(=O)(=O)N3CCOCC3)ccc21`, the survival is 75%.

Consider `COc1ccc(NC(=O)Cc2ccc(NC(=O)N3CCCCc4ccccc43)cc2)c(OC)c1`, for which the survival is 47% (active).

Regarding `Cc1ccc(-c2cc(C(F)(F)F)n3nc(C(=O)Nc4sc5c(c4C#N)CCC(C)C5)cc3n2)cc1` (stereo unspecified), the survival was 95%.

As to `Cc1ccc(NC(=O)NCCOCCn2c(=O)oc3ccccc32)c(C)c1`, the survival is 70%.

In the case of `Cc1ccc(C(=O)Nc2cccc(OCc3cc(=O)n4c5c(sc4n3)CCCC5)c2)cc1`, the survival is 118%.

As to `Cc1ccc(CNc2nc(-c3ccco3)nn2S(=O)(=O)c2ccc3ccccc3c2)cc1`, the survival was 115%.

On to `COC(=O)CSc1ncc(C#N)c(N)n1`, for which the survival is 110%.

Turning to `COc1ccc(-n2c(SCC(=O)NCc3ccc(C)cc3)nc3n[nH]c(C)c3c2=N)cc1`, the survival is 87%.

On to `COc1ccc(CNC(=O)c2cnc3sc(N4CCCC4)nn3c2=O)c(OC)c1`, for which the survival is 70%.

As for `CCOc1ccc(NC(=O)c2cc3nc(-c4ccc(OC)cc4)cc(C(F)(F)F)n3n2)cc1`, the survival is 134%.

Consider `CCc1ccc(-c2cc(C)no2)cc1S(=O)(=O)Nc1ccc(C)cn1`, for which the survival was 55%.

For `Cc1ccccc1OCCCn1c(CCNC(=O)C2CCCCC2)nc2ccccc21`, the survival is 61%.

As for `Cc1oc2c(c1C(=O)Nc1ccc(OC(F)(F)F)cc1)C1=NCCN1C=N2`, the survival is 80%.

Consider `CCc1nnc2c(N3CCN(c4cc(Cl)ccc4C)CC3)nc3ccccc3n12`, for which the survival is -5% (active).

`COc1cc(/C=C(\C#N)c2nc3ccc(C)cc3[nH]2)ccc1OCc1ccc(C)cc1`: the survival is 59%.

`COc1ccc(CCNC(=O)CN2C(=O)COc3ccc(C)cc32)cc1OC`: the survival is 45% (active).

`O=C(Nc1sc2c(c1C(=O)NCc1ccccc1)CCCC2)c1cc(=O)c2ccccc2o1`: the survival was 67%.

As to `Cc1ccc(Cl)cc1NC(=O)C(=O)NCCc1sc(-c2ccc(F)cc2)nc1C`, the survival is 90%.

With `CCOC(=O)c1c(-c2ccccc2)oc2ccc(N(C(C)=O)S(=O)(=O)c3cc(C)ccc3C)cc12`, the survival is 54%.

Consider `CCOc1ccc(C(=O)Nc2c(C(=O)c3ccc(OC)cc3)oc3ccccc23)cc1`, for which the survival is 79%.

As to `Cc1ccc2nc(/C(C#N)=C/c3ccc(-c4ccc(C(=O)OC(C)C)cc4)o3)[nH]c2c1`, the survival is 36% (active).

Take `COc1ccc(NC(=O)c2ccc3c(c2)CCN3S(=O)(=O)c2ccccc2)cc1`: the survival was 92%.

As to `CCCc1nnc(NC(=O)c2cc(=O)c3cc(C)c(C)cc3o2)s1`, the survival was 35% (active).

Turning to `COc1ccccc1NC(=O)C1=C(C)Nc2c(C(=O)Nc3cccc(C)c3)cnn2C1c1ccccc1C` (stereo unspecified), the survival is 89%.

Regarding `Cc1noc(-c2ccc(-c3noc(-c4ccccc4)n3)cc2)n1`, the survival is -4% (active).

As to `CCN1CCN(C(=O)c2ccc(S(=O)(=O)N(CC)CC)cc2)CC1`, the survival is 85%.

For the compound `CCCCc1ccc(NC(=O)C2(C)Cc3ccccc3C(=O)O2)cc1` (stereo unspecified), the survival is 75%.

As to `Cc1cc(C)c2oc(-c3cccc(NC(=O)c4cccc(F)c4)c3C)nc2c1`, the survival was 72%.

Regarding `Cc1ccc(NC(=O)CCN2C(=O)c3ccccc3Sc3ncccc32)c(Cl)c1`, the survival was 74%.

As for `Cc1ccc(NC(=O)CSc2ccc(-c3sc(-c4ccccc4)nc3C)nn2)cc1F`, the survival is 25% (active).

In the case of `O=C(CC(NCc1ccccc1)C(=O)O)NC1CCCCC1` (stereo unspecified), the survival is 102%.

Consider `COc1ccc2c(CNC3CCCC3)c(C(=O)O)n(Cc3ccccc3C)c2c1`, for which the survival was 95%.

`COCCNC(=O)CSc1cn(CC(=O)N2CCCCCC2)c2ccccc12`: the survival is 73%.

Turning to `COc1cccc(OCc2nc3ccccc3n2CCOc2ccccc2)c1`, the survival is 35% (active).

For the compound `CCn1c(=O)c2cc(C(=O)NCCc3ccc(Cl)cc3)sc2c2ccccc21`, the survival is 76%.

As to `CCNC(=O)C1CCN(S(=O)(=O)c2ccc3c(c2)CCCN3C(C)=O)CC1`, the survival was 99%.

For the compound `CCc1ccc(O)c(C(=O)c2cnc3cc(-c4ccc(C)cc4)nn3c2)c1`, the survival is 89%.

`Cc1ccccc1NC(=O)Cn1c(=O)n(Cc2ccccc2)c(=O)c2c(C)c(C)sc21`: the survival is 136%.

`CCOc1ccc(NC(=O)c2c(NC(=O)c3ccco3)sc3c2CCC(C(C)(C)C)C3)cc1` (stereo unspecified): the survival is 68%.

For the compound `COc1cc2nc(NCc3ccccc3Cl)n3nc(-c4cccnc4)nc3c2cc1OC`, the survival is 105%.

On to `COc1ccc(CNC(=O)c2cc3c(=O)n(Cc4cccs4)ccc3nc2C)cc1`, for which the survival was 37% (active).

Regarding `COc1cccc(N2CCN(C(=O)CN3CCSc4ccccc43)CC2)c1`, the survival was 83%.

`COc1ccc(S(=O)(=O)Nc2cc3c(C(=O)OC(C)C)c(C)oc3c3ccccc23)cc1`: the survival is 38% (active).

As to `COc1ccccc1N1CCN(S(=O)(=O)c2c(C)sc3ncn(CC(=O)Nc4ccc(C)cc4Br)c(=O)c23)CC1`, the survival was 73%.

Take `COc1ccccc1Nc1nc(C)nc(N)c1S(=O)(=O)c1ccccc1`: the survival is 84%.

For the compound `COc1ccc(-c2nc3ccc(NS(=O)(=O)c4ccccc4)cc3o2)cc1`, the survival was 36% (active).

With `COc1cccc(CN2C(=O)C3(SCC(=O)N3c3ccc(C)c(Cl)c3)c3ccccc32)c1` (stereo unspecified), the survival is 52% (active).

For the compound `Cc1nc2cc(-c3cccc(F)c3)nn2c(C)c1CCC(=O)N1CCN(c2ccc(F)cc2)CC1`, the survival is 56%.

Take `CCOC(=O)c1ccc(NC(=O)c2ccc3c(c2)CCN3S(=O)(=O)c2ccc(Cl)cc2)cc1`: the survival was 64%.

With `Fc1ccc(C(c2nnc(-c3ccccc3)o2)N2CCN(c3ccccc3)CC2)c(Cl)c1` (stereo unspecified), the survival is 84%.

As for `COc1ccc(-c2cc(C(F)F)n3ncc(C(=O)Nc4cc(C)on4)c3n2)cc1`, the survival is 85%.

`Cc1ccc(S(=O)(=O)N=C2SCCCS2)cc1`: the survival was 91%.

Turning to `COC(=O)C1CCN(S(=O)(=O)c2cc3c4c(c2)CC(=O)N4CCC3)CC1`, the survival was 37% (active).

In the case of `Cc1cccc(-c2nc(C)c(CCNC(=O)C(=O)Nc3ccc(C)c(C)c3)s2)c1`, the survival was 88%.

For `Cc1ccc(NC(=O)c2ccc(=O)n(CC(=O)Nc3cccc(C)c3)n2)cc1`, the survival was 72%.

For `CC(C(=O)Nc1ccccc1C(=O)N1CCCC1)n1nnc2ccccc21` (stereo unspecified), the survival was 77%.

As to `CCOc1ccc(NC(=O)CC2C(=O)N(c3cccc(C)c3)C(=O)N2Cc2cccnc2)cc1` (stereo unspecified), the survival is 55%.

Turning to `O=C(Nc1nnc(S(=O)(=O)N2CCCCC2)s1)c1ccc(F)cc1`, the survival is 79%.

As for `Cc1cccc(-c2noc(CN(C3CCCCC3)S(=O)(=O)c3ccc(F)cc3)n2)c1`, the survival is 71%.

With `CCOC(=O)c1c(NC(=O)c2cc3nc(-c4ccc(Br)cc4)cc(C(F)(F)F)n3n2)sc(C(C)=O)c1C`, the survival was 83%.

For `CC(=O)Nc1ccc2nc(NC(=O)c3cc4ccccc4o3)sc2c1`, the survival is 102%.

Turning to `CC(C)c1ccc(CNc2n[nH]c(-c3ccco3)n2)cc1`, the survival was 80%.

For `Cc1nn(C)c2c1c(-c1ccccc1)cc(=O)n2C(C)C(=O)NCCc1ccc(Cl)cc1` (stereo unspecified), the survival is 99%.

As to `COc1ccc(NC(=O)c2ccco2)cc1NC(=O)COc1ccc(Cl)cc1C`, the survival is 57%.

Turning to `COC(=O)c1c(NC(=O)CCCOc2ccc(C(C)(C)C)cc2)sc2c1C(C(=O)OC)CC2` (stereo unspecified), the survival is 3% (active).

Regarding `CCOC(=O)c1cc(S(=O)(=O)NCc2ccccc2)[nH]n1`, the survival is 124%.

For the compound `CCOc1ccccc1N1CC(c2nc3ccccc3n2CCCCOc2ccccc2)CC1=O` (stereo unspecified), the survival is 59%.

Turning to `CCOc1ccc(NC(=O)CSc2ccc(-c3sc(-c4ccccc4)nc3C)nn2)cc1`, the survival was 15% (active).

Consider `Oc1c(C(c2ccc(F)cc2)N2CCN(Cc3ccccc3)CC2)sc2nc(-c3ccco3)nn12` (stereo unspecified), for which the survival was 73%.

On to `CCC(=O)N1c2ccccc2CC1C(=O)NCCN1CCN(c2cccc(Cl)c2)CC1` (stereo unspecified), for which the survival is 87%.

For `CCN(CC)N=Nc1ccc(NC(C)=O)cc1`, the survival was 113%.

For `CCOC(=O)c1ccc(NC(=O)c2cc3c(n(-c4ccc(C)cc4)c2=O)CC(C)(C)CC3=O)cc1`, the survival was 153%.

Regarding `COc1ccc(CCNc2nc3c(c(=O)n(C)c(=O)n3C)n2Cc2ccc(F)cc2)cc1OC`, the survival is 90%.
